High-throughput results (PubChem)
Sampled rows, rich in hits. Any-hit rate of the full collection: about 27%.
CYP2C19 act: human CYP2C19 activators, primary screen, biochemical, luminescence; Cytochrome P450 2C19 (Homo sapiens), P33261; recombinant CYP2C19, luciferin-H EGE luminescence; active compounds read high; 0 = fully inhibited enzyme, 1 = untreated enzyme; activation factor at 5 µM; 96,000 tested, under 10 active;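 active means activation factor of at least 2 at 5 µM in the primary screen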
Target sequence (P33261 whole entry, looked up): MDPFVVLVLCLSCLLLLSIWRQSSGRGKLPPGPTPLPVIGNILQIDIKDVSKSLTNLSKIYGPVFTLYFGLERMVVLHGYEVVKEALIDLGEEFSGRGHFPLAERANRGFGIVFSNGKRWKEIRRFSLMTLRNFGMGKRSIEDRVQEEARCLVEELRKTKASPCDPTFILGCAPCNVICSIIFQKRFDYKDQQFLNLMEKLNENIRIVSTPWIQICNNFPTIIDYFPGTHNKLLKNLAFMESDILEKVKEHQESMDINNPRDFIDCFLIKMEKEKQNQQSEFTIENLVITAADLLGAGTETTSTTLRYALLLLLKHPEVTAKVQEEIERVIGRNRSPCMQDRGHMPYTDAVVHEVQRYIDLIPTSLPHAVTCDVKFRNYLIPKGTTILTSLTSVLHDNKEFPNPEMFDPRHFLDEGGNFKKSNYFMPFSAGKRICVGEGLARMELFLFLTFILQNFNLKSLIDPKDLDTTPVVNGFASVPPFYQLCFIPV
CYP2C9 inhib: blockers of cytochrome P450 2C9 activity – biochemical, luminescence, ADME assay, primary screen; CYP2C9 Supersomes, luciferin-H conversion; inhibition, % at 5 µM; P11712; 20% of 96,000 active;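 active means blocking of liver enzyme CYP2C9 beyond about 50% at 5 µM, limit read from the data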
CYP2C19 inhib: blockers of cytochrome P450 2C19 activity – biochemical, luminescence, ADME assay, primary screen; P33261; 21% of 96,000 active; CYP2C19 Supersomes, luciferin-H EGE luminescence, 30 min; inhibition, % at 5 µM;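 active means CYP2C19 inhibition above a set limit at 5 µM in the primary screen, cut at about 50% in these data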
Cav32 inh: Cav3.2 calcium influx blockers – cell-based, Fluo-4 calcium fluorescence, FDSS, MLSMR library, primary screen; Cav3.2-expressing cells; active compounds read low; B-score at 10 µM; 4% of 100,000 active;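 active means single-dose well whose peak fluorescence ratio is a statistical outlier from its plate by either plate-standardised score or position-corrected B-score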
CYP2C9 activ: human CYP2C9 activators, primary screen, biochemical, luminescence | Cytochrome P450 2C9 (Homo sapiens), P11712 | recombinant CYP2C9, luciferin-H conversion; active compounds read high; factor 1 = untreated enzyme, 0 = blocked | activation factor at 5 µM | 1.4% of 96,000 active | AID 1024, 2008;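 active means activation factor of 2 or more for CYP2C9 at a 5 µM dose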
PTK2B oligo ant: antagonists of Pyk2 self-association, primary screen, Q293 cells, FERM NanoBiT luminescence, HTS | Protein-tyrosine kinase 2-beta (Homo sapiens), Q14289 | active compounds read low | z-score (the deposit names both 25 µM and 10 µM) | 0.83% of 99,000 active;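 active means Z-score of -3 or lower, scaled per plate to the spread of control and sample wells; inactive means z-score above -3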;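 further: negative z-score means lost luminescence so less FERM oligomerization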
Large screens that a line does not name were inactive.

O=C(C1CCCCC1)N1CCN(c2ccccc2F)CC1	none
C=CCNc1nc2c(c(=O)[nH]c(=O)n2C)n1Cc1cccc(C)c1	none (no result: CYP2C19 act, CYP2C9 inhib, CYP2C19 inhib, CYP2C9 activ, PTK2B oligo ant)
CSC(=O)CC(=O)NC(=O)c1ccccc1	none
Cn1cnnc1SCC(=O)c1ccc2c(c1)CCCC2	none
O=C(Nc1cccc(C(F)(F)F)c1)C12CC3CC(CC(C3)C1)C2	none (no result: CYP2C19 act, CYP2C9 inhib, CYP2C19 inhib, CYP2C9 activ)
COc1cccc(CC(NC(C)=O)C(=O)NC2CCN(S(=O)(=O)c3ccc4ccccc4c3)CC2)c1 (centres undefined)	none
Cc1ccc(-c2nc(CSCC(=O)N3CCCC3)c(C)o2)cc1	none
Clc1ccc(N2CCN(c3cnc4ccccc4n3)CC2)cc1	none
COc1ccccc1S(=O)(=O)n1cc(Cc2ccccc2)c(N)n1	none (no result: CYP2C19 act, CYP2C9 inhib, CYP2C19 inhib, CYP2C9 activ)
CC1(C)CC(=O)C(C=Nc2ccc3cn[nH]c3c2)=C(O)C1	CYP2C19 inhib 53.8
CN(C(=O)c1ccncc1)c1nnc(-c2cccnc2)s1	CYP2C9 inhib 99.7, CYP2C19 inhib 93.4
CCOc1ccc2nc(-c3ccccc3)nc(SCC(=O)Nc3ncc(C)s3)c2c1	none
COc1ccc(CCNC(=O)C2(C)CCC(=O)N2Cc2ccc3c(c2)OCO3)cc1OC (centres undefined)	CYP2C19 inhib 53.7 (no result: PTK2B oligo ant)
O=C(CCn1c(=S)[nH]c2ccccc2c1=O)NCCCN1CCOCC1	none
CC1=C(C)CS(=O)N(c2ccc(S(N)(=O)=O)cc2)C1 (centres undefined)	Cav32 inh -7.18, CYP2C9 activ 2.4
CCc1ccc(N2CSC3=C(C#N)C(c4cccs4)CC(=O)N3C2)cc1 (centres undefined)	none
CCOC(=O)CNc1c(-c2ccc(Cl)cc2)nc2cnccn12	CYP2C9 inhib 74, CYP2C19 inhib 89 (no result: Cav32 inh)
Cc1ccc(S(=O)(=O)CCC(=O)Nc2nccs2)cc1	none
CCOc1ccc(C(=O)/C=C/c2cn(CN3CCN(C)CC3)c3ccccc23)cc1	CYP2C9 inhib 64.2, CYP2C19 inhib 61.6
COCc1nc2ccccc2n1Cc1cccc(C)c1	none
CCC(C)N1CCCCC1C(=O)Nc1c(C)cc(C)cc1C (centres undefined)	none (no result: CYP2C19 act, CYP2C9 inhib, CYP2C19 inhib, CYP2C9 activ)
Cc1cccc(N2CCN(C(=O)c3ccccc3NC(=O)C3CC=CCC3C(=O)O)CC2)c1 (centres undefined)	none
CSc1ncccc1C(=O)OCC(=O)NC(=O)NCCC(C)C	none
O=C(Nc1cccc(NC(=O)c2nccc3ccccc23)c1)c1ccco1	CYP2C9 activ 2 (no result: Cav32 inh)
Nc1ncnc2c1ncn2[C@@H]1O[C@H](CO)C[C@@H]1O	none (no result: CYP2C19 act, CYP2C9 inhib, CYP2C19 inhib, CYP2C9 activ, PTK2B oligo ant)
NC(=O)Nc1ccc2c(c1)OCCO2	none
CC1CCCCN1S(=O)(=O)c1ccc(C(=O)Nc2sccc2C(N)=O)cc1 (centres undefined)	CYP2C9 inhib 97.1 (no result: PTK2B oligo ant)
Cc1ccccc1N(CC(=O)Nc1ccc(F)cc1)S(C)(=O)=O	CYP2C19 inhib 89
CCN(CC)C(=O)CSc1nc2ccccc2c(=O)n1CC	none
Nc1cc(Cl)ccc1Oc1ccc2ccccc2c1	CYP2C19 inhib 71
CCCn1c(O)c(N=NC(=O)c2ccco2)c2ccccc21	none (no result: CYP2C19 act, CYP2C9 inhib, CYP2C19 inhib, Cav32 inh, CYP2C9 activ)
CCN(CC)S(=O)(=O)c1ccc(N(C)Cc2cccnc2)nc1	CYP2C9 inhib 68, CYP2C19 inhib 81
COC(=O)c1ccccc1NC(=O)C1COc2ccccc2O1 (centres undefined)	CYP2C19 inhib 90.3
CC(C)CNC(=S)NNC(=O)c1csc2c1CCC(C)C2 (centres undefined)	CYP2C19 inhib 52
CCNC(=O)N1c2ccc(OC)cc2C(C)=CC1(C)C	none
CCc1cccc(Oc2nn[nH]n2)c1	none
COc1cccc(NC(=O)C2CCN(Cc3cnn(-c4ccccc4)c3-n3cccc3)CC2)c1	CYP2C9 inhib 67.2, Cav32 inh -10.3
CCCNC(=O)COC(=O)CCC(=O)c1ccc(F)cc1	none
O=C(Nc1ccccc1)c1ccc(S(=O)(=O)N2CCCCC2)cc1	none (no result: CYP2C19 act, CYP2C9 inhib, CYP2C19 inhib, CYP2C9 activ, PTK2B oligo ant)
Nc1nc2c(s1)CCc1c-2cnn1-c1ccccc1	CYP2C19 inhib 52.8
CCOc1ccc(C(=O)Nc2ccc3c(c2)OCCO3)cc1OC	CYP2C19 inhib 69.2
COc1ccc(Cn2c(SCC(=O)NCc3ccco3)nc3ccsc3c2=O)cc1	none
NC(=O)C(c1ccc(Cl)cc1)c1ncc(C(F)(F)F)cc1Cl (centres undefined)	CYP2C19 inhib 73
Cc1ccc(C)c(N(C)C(=O)COc2cc(=O)n(C)c3ccccc23)c1	none (no result: PTK2B oligo ant)
CSc1nc2sc3c(c2c2nnnn12)CCC3	CYP2C19 inhib 62.2 (no result: Cav32 inh, PTK2B oligo ant)
CN(C)c1ccc(C(c2nnnn2CCOC(=O)Nc2ccc(Cl)cc2)N2CCOCC2)cc1 (centres undefined)	CYP2C9 inhib 87.4, CYP2C19 inhib 93.2, Cav32 inh -4.12
C=CCNC(=O)c1ccc(N(C)S(=O)(=O)c2ccc(OC)cc2)cc1	CYP2C9 inhib 86, CYP2C19 inhib 73
Cc1nc(NS(=O)(=O)c2ccc(Br)cc2)c2c3c(sc2n1)CCC3	CYP2C9 inhib 97.1, CYP2C19 inhib 76.5, Cav32 inh -4.61
Cc1cccc(N(CC(=O)NC2CCCCC2)C(=O)CCCC(=O)Nc2ccccn2)c1	none (no result: CYP2C19 act, CYP2C9 inhib, CYP2C19 inhib, Cav32 inh, CYP2C9 activ)
COC(=O)c1oc2c(c1C)C1(CCC2)SCCS1	none
COc1ccc(OC)c(S(=O)(=O)N(C)CC(=O)N2CCN(c3cccc(Cl)c3)CC2)c1	CYP2C9 inhib 92, CYP2C19 inhib 85, Cav32 inh -6.8
Fc1ccc(OCc2nn3cnnc3s2)cc1	CYP2C19 inhib 79.1
CS(=O)(=O)N1CCCC(C(=O)NCCCN2CCOCC2)C1 (centres undefined)	none
CCCC1C(C(=O)OCC)=C(C)NC(C)=C1C(=O)OCC	CYP2C9 inhib 67.8, CYP2C19 inhib 93.8, PTK2B oligo ant -3.07 (no result: Cav32 inh)
N#Cc1ccccc1Sc1ccccc1N	CYP2C9 inhib 59, CYP2C19 inhib 57
CCOC(=O)N1CCC(NC(=O)C(NC(=O)C2CCC(C)CC2)C(C)CC)CC1 (centres undefined)	CYP2C19 inhib 52.6 (no result: Cav32 inh, PTK2B oligo ant)
Cc1nc(-c2ccccc2)sc1C(=O)CSc1ccccc1	CYP2C9 inhib 79.6
Cc1cc(C)nc(N2CCC(C(=O)Nc3nnc(C)s3)CC2)n1	none (no result: Cav32 inh)
CCOC(=O)c1cc(-c2nnc(-c3ccc(Oc4ccccc4)cc3)o2)c(C)nc1C	CYP2C9 inhib 63 (no result: PTK2B oligo ant)
Cc1cccc(NC(=S)NNC(=O)c2csc3c2CCC(C)C3)c1 (centres undefined)	none
